“And” between values parts separate entries of the source, which are not always exact repeats. Equal entries are not always repeated. Records with an inconclusive call do not appear. Where a call stands in place of a potency, no number is given. More than one record can exist for a structure, and the calls need not agree. The source made the active and inactive calls. The call rests on the fitted dose curve; in most records, active means well fitted inhibition curve with a large enough effect in the signal ratio in the repeat runs (not every such curve was filed as active); inconclusive means weak or mixed curves, or effect the other way; inactive means no such curve, though single readings can be large or run the other way; the % refers to the signal ratio.
Potency means the concentration at half of the fitted maximal effect.

In this test the target is Glucocorticoid receptor (Homo sapiens) (UniProt P04150). The test is described as follows: qHTS assay to identify small molecule antagonists of the glucocorticoid receptor (GR) signaling pathway (AID 720692). The following applies: GR-bla HeLa, beta-lactamase FRET ratio, dexamethasone-stimulated, 18 h; series mostly up to 58.5 µM. An excerpt: U.S. Tox21 Program National Center for Advancing Translational Sciences [NCATS] NIH Chemical Genomics Center [NCGC] U.S. Environmental Protection Agency [EPA] National Institutes of Environmental Health Sciences [NIEHS] National Toxicology Program [NTP] U.S. Food and Drug Administration [FDA] Tox21 Assay Overview: The Glucocorticoid receptor (GR) is one of the members of the nuclear receptor family of ligand-dependent transcription factors. GR plays a critical role in carbohydrate, protein and lipid metabolisms and programmed cell death. CellSensor GR-bla HeLa cell line (Invitrogen) contains a beta-lactamase reporter gene under the control of the glucocorticoid response element stably integrated into HeLa cells, a cervical cancer cell line that expresses glucocorticoid receptor. The activation of the reporter gene under culture conditions can be detected by fluorescence intensity. This cell line has been used to screen the Tox21 10K compound library and to identify the compounds that inhibit the GR signaling.
Glucocorticoid receptor (Homo sapiens), sequence (P04150 whole entry, looked up): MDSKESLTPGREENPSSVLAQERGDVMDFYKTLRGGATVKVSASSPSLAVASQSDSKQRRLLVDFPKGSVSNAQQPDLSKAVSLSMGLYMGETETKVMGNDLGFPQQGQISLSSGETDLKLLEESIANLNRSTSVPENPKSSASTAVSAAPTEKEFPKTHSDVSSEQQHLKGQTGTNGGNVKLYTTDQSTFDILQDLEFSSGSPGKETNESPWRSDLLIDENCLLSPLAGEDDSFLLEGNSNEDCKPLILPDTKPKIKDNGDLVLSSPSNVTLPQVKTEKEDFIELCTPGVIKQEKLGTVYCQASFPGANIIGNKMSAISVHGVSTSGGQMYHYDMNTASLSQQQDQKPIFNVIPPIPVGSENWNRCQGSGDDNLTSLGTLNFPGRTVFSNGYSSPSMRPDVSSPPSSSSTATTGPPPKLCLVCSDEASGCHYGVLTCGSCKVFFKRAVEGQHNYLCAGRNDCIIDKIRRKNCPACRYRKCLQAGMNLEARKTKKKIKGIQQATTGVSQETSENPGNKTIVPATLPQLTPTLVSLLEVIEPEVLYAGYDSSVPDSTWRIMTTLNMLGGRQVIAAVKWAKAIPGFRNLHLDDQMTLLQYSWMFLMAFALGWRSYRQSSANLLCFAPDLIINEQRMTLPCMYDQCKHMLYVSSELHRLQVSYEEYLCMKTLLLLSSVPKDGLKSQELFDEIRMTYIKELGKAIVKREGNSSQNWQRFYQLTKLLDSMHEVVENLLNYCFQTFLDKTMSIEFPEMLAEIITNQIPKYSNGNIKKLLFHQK
Tox21 Assay Protocol Summary: The GR-bla HeLa cells were dispensed at 1500 cells/5 ul/well in 1536-well black wall/clear bottom plates using a Multidrop Combi (ThermoFisher Scientific, Waltham, MA) dispenser. After the assay plates were incubated at a 37 C/5% CO2 incubator for 4 hours, 23 nL of compounds dissolved in DMSO, positive controls or DMSO only was transferred to the assay plate by a pintool station (Kalypsys, San Diego, CA), followed by addition of 1 uL of dexamethasone (5 nM, final concentration in the well). The plates were incubated at 37 C for 18 hours. After 1 uL of LiveBLAzerTM B/G FRET substrate was added using a Flying Reagent Dispenser (Aurora Discovery, San Diego, CA), the plates were incubated at room temperature for 2 hours, and fluorescence intensity was measured by an Envision plate reader (PerkinElmer, Shelton, CT).
On the technique in general: In qHTS, concentration-response curves come from the screen itself.
For the molecule `CN(C)c1ccccc1`, the Potency entry was “inactive”.
On to `O=[N+]([O-])/N=C1\NCCN1Cc1ccc(Cl)nc1`, for which the Potency result was “inactive”.
Then `CC(C)COC(=O)c1ccccc1C(=O)OCC(C)C`, with “inactive”; and `CC(C)(c1ccccc1)c1ccc(O)cc1`, with 48.6 µM (active) and 54.9 µM (active).
Next, `[CH3][Sn]([Cl])([Cl])[Cl]`: “inactive”; `COc1ccc(O)c(C(C)(C)C)c1`: “inactive”.
On to `O=NN(c1ccccc1)c1ccccc1`, for which the Potency result is “inactive”.
Next, `CC(C)CON=O`: “inactive”.
Then `CCOP(=S)(OCC)SCn1c(=O)oc2cc(Cl)ccc21`, with “inactive”.
In the case of `CC(O)CN(CC(C)O)CC(C)O` (stereo not given), the Potency result was “inactive”.
Then `S=c1[nH]c2ccccc2[nH]1`, with “inactive”; and `COP(=S)(OC)Oc1ccc(S(=O)(=O)N(C)C)cc1`, with “inactive”; and `CCCCOCCOC(C)=O`, with “inactive”.
Then `CCCCOC(=O)COC(=O)c1ccccc1C(=O)OCCCC`, with “inactive”; and `CCCCCCCCCC(CC)c1ccc(S(=O)(=O)O)cc1` (stereo not given), with “inactive”.
Next, `CC(C)(c1ccc(OCC2CO2)cc1)c1ccc(OCC2CO2)cc1` (stereo not given): 49 µM (active).
With `ClCc1ccccn1`, the Potency result was “inactive”.
Next, `Clc1cccc(Cl)c1`: “inactive”; `Cc1ccc(N=CN(C)C=Nc2ccc(C)cc2C)c(C)c1`: “inactive”; `CCOP(=S)(OCC)OP(=S)(OCC)OCC`: “inactive”.
For `O=C(O)c1nn(Cc2ccc(Cl)cc2Cl)c2ccccc12`, the Potency entry was “inactive and 43.4 µM (active)”.
As to `ClC(Cl)(Cl)Br`, the Potency result was “inactive”.
Then `Cc1ccc([N+](=O)[O-])cc1`, with “inactive”; and `COC(=O)Nc1nc2ccccc2[nH]1`, with “inactive”; and `Oc1ccc(Cl)cc1Cl`, with “inactive”.
Take `Brc1ccc(Br)cc1`: the Potency result is “inactive”.
Turning to `c1ccc(C2CO2)cc1` (stereo not given), the Potency result is “inactive”.
Next, `ClC(Cl)(Cl)c1ccccc1`: “inactive”; `CCOC(=O)c1ccccc1N`: “inactive”.
Then `CCC/C=N/O`, with “inactive”; and `CCCCOCC1CO1` (stereo not given), with “inactive”.
As for `CNC(=O)Oc1cccc2c1OC(C)(C)C2`, the Potency result was “inactive”.
Then `N#CCCCCC#N`, with “inactive”; and `ClC(Cl)=C(Cl)C(Cl)=C(Cl)Cl`, with “inactive”.
Then `CC1=C(C(=O)Nc2ccccc2)SCCO1`, with “inactive”; and `OCCOCCO`, with “inactive”; and `NC(=O)CN1CCCC1=O`, with “inactive”.
Then `C[C@]12CCC(=O)C=C1CC[C@@H]1[C@@H]2CC[C@@]2(C)[C@H]1CC[C@]2(C)O`, with 6.01 µM (active) and 4.25 µM (active) and 2.61 µM (active).
Consider `CCCCSP(=O)(SCCCC)SCCCC`, for which the Potency entry is “inactive”.
Then `ClCC(Cl)CCl`, with “inactive”.

The values above are taken from PubChem BioAssay (Tox21).
